Laboratory results reported in PubChem BioAssay (NCI).
About 83,000 compounds went through this panel and 20% of them were active in at least one assay; those are over-represented in the sample as a whole.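 Growth was measured after 48 h exposure to one concentration of compound in 96-well plates. Values under 10 count as active.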 Values without a mark were called inactive. Active and inactive are the calls of the source.

Columns and labels:
Assay in all cases: NCI-60 one-dose screen, 48 h (100 = growth as untreated, 0 = no growth, -100 = all killed)
[1] = system: NCI-H23 lung; conditions: 10 µM unless noted
[2] = system: NCI-H226 lung; conditions: 10 µM unless noted
[3] = system: NCI-H322M lung; conditions: 10 µM unless noted
[4] = system: HOP-62 NSCLC; conditions: 10 µM unless noted
[5] = system: NCI-H460 lung; conditions: 10 µM unless noted
[6] = system: HOP-92 NSCLC; conditions: 10 µM
[7] = system: NCI-H522 lung; conditions: 10 µM unless noted
[8] = system: A549/ATCC NSCLC; conditions: 10 µM unless noted
[9] = system: 786-0 renal; conditions: 10 µM unless noted
[10] = system: COLO 205 colon; conditions: 10 µM unless noted

Row | Structure (SMILES) | growth [1] | growth [2] | growth [3] | growth [4] | growth [5] | growth [6] | growth [7] | growth [8] | growth [9] | growth [10]
1 | CC(=O)c1cc(C(=O)c2ccc(Br)cc2)n2cc(C)cc(C)c12 | 102% | 86.4% | 100% | 85.6% | 88.7% | 99% | 85.3% | 97.1% | 89.4% | 97.7%
2 | Nc1ccccc1NC(=O)c1ccc(NC(=O)C/C=C/c2cccnc2)cn1 | 22.7% | 25.1% | 35.9% | 27.1% | 31.6% | -7.8% (active) | 0.109% (active) | 33.5% | 31.9% | -21.9% (active)
3 | COc1ccc(NC(=O)CSc2nnc(-c3ccc4nc(-c5ccc(OC)c(OC)c5)[nH]c4c3)o2)cc1OC | 80.6% | 93.1% | 89.4% | 98.8% | 102% | 85.6% | 95.1% | 101% | 105% | 113%
4 | O=S(=O)(Oc1ccc(-c2nnc(Nc3ccccc3)s2)cc1)C(F)(F)C(F)(F)C(F)(F)C(F)(F)C(F)(F)C(F)(F)F | 100% | 99.6% | 113% | 103% | 103% | 101% | 95.9% | 101% | 108% | 104%
5 | CCCCCc1ccc(S(=O)(=O)Nc2cccc(-c3csc(NC(=O)CN4CCN(CCO)CC4)n3)c2)cc1 | 84.7% | 92.3% | 98.6% | 92.9% | 44.4% | 59.5% | 89.1% | 78.9% | 71.1% | 59.2%
6 | NS(=O)(=O)c1ccc(Nc2nc(Nc3ccccc3)nc3nnc(SCC(=O)NC4CCCCC4)n23)cc1 | 109% | 100% | 104% | 103% | 106% | 105% | 92.1% | 108% | 103% | 110%
7 | COc1ccccc1NC1=C(Cl)C(=O)c2nc(C)ccc2C1=O | -8.37% (active) | 29.6% | 71.1% | 74.1% | 70.8% | -83.8% (active) | -48.5% (active) | 101% | 9.17% (active) | 111%
8 | CCN(CC)c1ccc2c(c1)Oc1nc(N)c(C#N)c(N)c1C2Sc1ccc(C)cc1 (stereo not given) | -90% (active) | -54.6% (active) | -92.7% (active) | -71% (active) | -40.4% (active) | -93.9% (active) | -75.6% (active) | -56.9% (active) | -92.6% (active) | -53.6% (active)
9 | Oc1cccc2ccc(-c3nnc(SCc4ccc(O)c5ncccc45)n3-c3ccccc3)nc12 | 20.5% | 39.5% | 20.9% | 16.5% | 2.48% (active) | -0.323% (active) | 13.5% | 15.4% | 25.9% | 53.9%
10 | O=C(NNc1nc2cc(F)c(F)cc2n2c(CN3CC4CNCC4C3)ccc12)c1ncccn1 (stereo not given) | 26% | 10.6% | 27.8% | 0.597% (active) | 2.27% (active) | 20.2% | 0.166% (active) | 15.2% | 9.75% (active) | 9.36% (active)
11 | Cc1ccc(NC(=S)NNC(=S)Nc2ccc(C)cc2)cc1 | 95.2% | 103% | 96.7% | 97.8% | 112% | 93.1% | 93.4% | 105% | 89.6% | 115%
12 | c1ccc(C(c2nc3ncncc3[nH]2)N2CSc3nc4ncncc4n3C2)cc1 (stereo not given) | 55% | 56.2% | 64.3% | 26.3% | 83.6% | 64.9% | 39.8% | 92.2% | 33.9% | 61.8%
13 | CCn1c(SCC(=O)Nc2cccc(C(=O)/C=C/c3ccc(C)cc3)c2)nc2ccccc2c1=O | 76.9% | 73.4% | 86.7% | 108% | 98.2% | 77.7% | 81.1% | 68% | 93.6% | 122%
14 | COC(=O)/C=C/c1c(C2(C)NC(=O)c3ccccc3N2)c(=O)oc2ccc(Cl)cc12 (stereo not given) | 96.3% | 88.1% | 95.1% | 92.7% | 96.3% | 88.9% | 68.3% | 95.2% | 96.3% | 117%
15 | Oc1cccc2ccc(-c3nnc(SCc4ccc(O)c5ncccc45)o3)nc12 | 3.67% (active) | 35.2% | 39.9% | 25.8% | 1.33% (active) | -16% (active) | 11.2% | 15.9% | 21.1% | 31.7%
16 | Cn1ccnc1C(=O)/C=C/c1ccc(NC(=O)c2ccc(F)cc2)cc1 | 13.4% | 45.3% | 46.3% | 64.5% | -19.7% (active) | 47.2% | 17.4% | 34.8% | 22.1% | 75.4%
17 | CCn1c(SCC(=O)Nc2cccc(C(=O)/C=C/c3ccccc3Cl)c2)nc2ccccc2c1=O | 69.5% | 81.9% | 90.5% | 93.7% | 95.7% | 72.7% | 85.3% | 78.6% | 95.6% | 114%
18 | CCCCCc1ccc(S(=O)(=O)Nc2cc(-c3csc(NC(=O)CN4CCN(C)CC4)n3)ccc2OC)cc1 | 49.8% | 74.6% | 5.27% (active) | 60.3% | -61.5% (active) | 22.1% | -51.9% (active) | 15.1% | -75% (active) | -57.6% (active)
19 | COC(=O)C[Se]C(=O)Cc1c(C)n(C(=O)c2ccc(Cl)cc2)c2ccc(OC)cc12 | 11.5% | 52.8% | 44.7% | 25.4% | 16.3% | 53.2% | 44.8% | 18.7% | 83.3% | 49.5%
20 | CCOC(=O)C(=O)/C(=C\c1ccc(Cl)cc1)C(=O)N1C(=S)NC(=O)C1CC(C)C (stereo not given) | 96.5% | 92% | 95.3% | 95.6% | 102% | 86.8% | 91.7% | 104% | 103% | 109%
21 | N#Cc1cccc(NC(=O)c2cc(-c3ccc(F)cc3F)ccc2O)c1 | 2.72% (active) | 12% | 10.8% | 20.9% | 5.69% (active) | -24.7% (active) | 1.9% (active) | 11.3% | 13.2% | 95.2%
